SW480 rereplic: A quantitative high throughput screen for small molecules that induce DNA re-replication in SW480 colon adenocarcinoma cells. AID 624297, 2012. Potency, µM (series often up to 46.1 µM), inactives show top-dose re-replication activation, most hits filed as activators. SW480 DNA re-replication, Hoechst DNA content imaging, 48 h. actives 1.8% (n = 340,000); also: % of control where 0% means no effect; nearly all actives have a fitted effect of over 55% in size
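Treated cells incubate 48 hr (37 C, 5% CO2), are stained 40 min with Hoechst, and nuclear fluorescence is enumerated; a rise in nuclei with high DNA signal marks re-replication.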
KB-3-1 tox: qHTS assay for MDR1-selective chemotherapeutics: Primary screen using the parental adenocarcinoma cell KB-3-1; KB-3-1 viability, CellTiter-Glo ATP luminescence, 72 h; Potency, µM (doses to about 46.1 µM), actives largely listed as cytotoxic; actives 1.4% (n = 400,000); also: % is scaled to controls: 0 for no effect and ±100 for the full control effect; nearly all actives have a fitted effect of over 60% in size
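Cytotoxicity in the drug-sensitive parental line KB-3-1 was scored as loss of CellTiter-Glo luminescence following 72 h incubation with compound. Values come from curve fitting of normalized concentration-response data.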
KB-V1 MDR tox: qHTS assay for MDR1-selective chemotherapeutics: Primary screen using the drug-selected MDR subline cells KB-V1; KB-V1 MDR cells viability, CellTiter-Glo, 72 h; Potency, µM (top dose mostly 46.1 µM), most hits filed as cytotoxic; actives 3.4% (n = 400,000); also: % is scaled to controls: 0 for no effect and ±100 for the full control effect; nearly all actives have a fitted effect of over 60% in size
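KB-V1, DMEM (no phenol red) + 10% FBS; cpd pin-transferred, titration series; 72 h, 37 degrees C; CellTiter-Glo, luminescence. Data normalized, curve-fit.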
MCF10A rerep: A quantitative high throughput screen for small molecules that induce DNA re-replication in MCF 10a normal breast cells; AID 624296, 2012; actives 2.9% (n = 350,000); MCF 10A DNA re-replication, Hoechst nuclear intensity, 48 h; Potency, µM (series often up to 46.1 µM), inactives show at the highest dose activity, positive = re-replication, hits mostly activators; also: % of control where 0% means no effect; nearly all actives have a fitted effect of over 50% in size
ELG1 DNA repair: qHTS screen for small molecules that inhibit ELG1-dependent DNA repair in human embryonic kidney (HEK293T) cells expressing luciferase-tagged ELG1; AID 504467, 2011; Potency, µM (top dose mostly 46.1 µM), for the others: top-dose activity change, negative = inhibition, most hits filed as inhibitors; HEK293T ELG1-luciferase reporter, luminescence, 16 h; DNA damage induced by 5-fluorouridine; actives 2.3% (n = 330,000); also: % is scaled to controls: 0 for no effect and ±100 for the full control effect; nearly all actives have a fitted effect of over 55% in size
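5-Fluorouridine DNA damage + compound/DMSO, 2,000 cells/well, 16 h, 37 °C/5% CO2. ONE-Glo, 30 min RT, luminescence. Readout = decrease in reporter signal.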
* hit, by the source's call; [ ] = dose if it differs, or a comment. A selection: hits, their analogues and other compounds. The true share with any hit is near 8.1%. Calls follow the shape of the dose curve; as a rule, active = well fitted curve in the direction sought with a large enough effect; inconclusive = small, poorly fitted or top-dose-only effect, or another doubt; inactive = no such curve, though single readings can be large; an effect the other way counts as inactive or inconclusive. Potency is read from the fitted curve at half-maximal effect.

What do the screens show for `CSCC[C@H](NC(=O)OC(C)(C)C)c1nnc(SCc2ccc(F)cc2)o1`?
SW480 rereplic: 2%; KB-3-1 tox: inactive; KB-V1 MDR tox: 21µM*; MCF10A rerep: inconclusive; ELG1 DNA repair: inconclusive

How did Cc1nc(-c2ccc(C(=O)Nc3ccccc3F)cc2)cs1 do in these assays?
SW480 rereplic: -8%; KB-3-1 tox: inconclusive; KB-V1 MDR tox: 12µM*; MCF10A rerep: -2%; ELG1 DNA repair: inconclusive

Results for COc1ccc(C(CCNCc2ccc(OC)c(OC)c2)c2ccc(F)cc2)cc1 (stereo not given) ?
SW480 rereplic: inconclusive; KB-3-1 tox: inactive; KB-V1 MDR tox: inactive; MCF10A rerep: 5%; ELG1 DNA repair: inconclusive

What do the screens show for `COc1ccc(NC(=O)c2cc3ccccc3o2)cc1S(=O)(=O)N1CCCCC1`?
SW480 rereplic: inconclusive; KB-3-1 tox: inactive; KB-V1 MDR tox: inactive; MCF10A rerep: inconclusive; ELG1 DNA repair: 21µM*

What do the screens show for `Cc1ccccc1Nc1c([N+](=O)[O-])cncc1[N+](=O)[O-]`?
SW480 rereplic: 15%; KB-3-1 tox: inactive; KB-V1 MDR tox: inactive; MCF10A rerep: -1%; ELG1 DNA repair: 12%

What do the screens show for `Cc1ccc(OCCCn2cc(C#N)c3ccccc32)cc1`?
SW480 rereplic: inconclusive; KB-3-1 tox: inconclusive; KB-V1 MDR tox: 16µM*; MCF10A rerep: -5%; ELG1 DNA repair: -13%

How did O=C(N/N=C/c1ccc([N+](=O)[O-])o1)c1ccc(NS(=O)(=O)c2cccs2)cc1 do in these assays?
SW480 rereplic: inconclusive; KB-3-1 tox: inconclusive; KB-V1 MDR tox: inconclusive; MCF10A rerep: 18µM*; ELG1 DNA repair: 21µM*

How did COc1ccc(CCNC(=S)Nc2ccccc2C)cc1 do in these assays?
SW480 rereplic: -2%; KB-3-1 tox: inactive; KB-V1 MDR tox: inactive; MCF10A rerep: -1%; ELG1 DNA repair: -7%

How did O=C(Cc1ccc(-n2c(=O)c3ccccc3n(Cc3ccccc3Cl)c2=O)cc1)NCC1CCCO1 (stereo not given) do in these assays?
SW480 rereplic: -4%; KB-3-1 tox: inactive; KB-V1 MDR tox: inconclusive; MCF10A rerep: 29%; ELG1 DNA repair: 9.2µM*

What do the screens show for `COc1cc2sc(-c3ccccc3OC)c(-c3ccc(OCCN4CCCCC4)cc3)c2cc1OC`?
SW480 rereplic: -4%; KB-3-1 tox: inconclusive; KB-V1 MDR tox: inconclusive; MCF10A rerep: inconclusive; ELG1 DNA repair: 17%

What do the screens show for `CCN1CCN(c2nc(-c3ccccc3Cl)nc3ccccc23)CC1`?
SW480 rereplic: -13%; KB-3-1 tox: inactive; KB-V1 MDR tox: inactive; MCF10A rerep: 1%; ELG1 DNA repair: inconclusive

Results for CC(CCNC(=O)c1ccccc1)(CCNC(=O)c1ccccc1)[N+](=O)[O-] ?
SW480 rereplic: 1%; KB-3-1 tox: inactive; KB-V1 MDR tox: 15µM*; MCF10A rerep: 2%

What do the screens show for `CCn1c(SCC(=O)N/N=C/C=C/c2ccco2)nc2ccccc21`?
SW480 rereplic: 16µM*; KB-3-1 tox: inactive; KB-V1 MDR tox: inactive; MCF10A rerep: 21µM*; ELG1 DNA repair: -2%

How did CCCC(CCC(=O)Nc1ccc(C(=O)OCC)cc1)C(=O)O (stereo not given) do in these assays?
SW480 rereplic: 0%; KB-3-1 tox: inactive; KB-V1 MDR tox: inactive; MCF10A rerep: -4%; ELG1 DNA repair: 0%

Results for CCC(C)C(=O)Nc1nc(C)c(-c2csc(Nc3ccc(Cl)cc3)n2)s1 (stereo not given) ?
SW480 rereplic: 9%; KB-3-1 tox: 6.5µM*; KB-V1 MDR tox: inactive; MCF10A rerep: inconclusive; ELG1 DNA repair: 8.2µM*

Results for COc1cccc(N2CCN(C(=O)C3CCC(CNS(=O)(=O)c4ccc(Br)s4)CC3)CC2)c1 (stereo not given) ?
KB-3-1 tox: inactive; KB-V1 MDR tox: inconclusive

How did COc1ccc2oc(C(=O)N3CCN(C(c4ccccc4)c4ccccc4)CC3)c(C)c2c1 do in these assays?
SW480 rereplic: -65%; KB-3-1 tox: inactive; KB-V1 MDR tox: inactive; MCF10A rerep: inconclusive; ELG1 DNA repair: -7%

Results for C[C@@H]1c2cccc(O)c2C(O)=C2C(=O)[C@@]3(O)C(O)=C(C(N)=O)C(=O)[C@@H](N(C)C)[C@@H]3[C@@H](O)[C@@H]21 ?
SW480 rereplic: 4%; MCF10A rerep: 4%

Results for CC(=O)Nc1c(S(=O)(=O)c2ccccc2)c2nc3ccccc3nc2n1Cc1ccccc1 ?
SW480 rereplic: -1%; KB-3-1 tox: inactive; KB-V1 MDR tox: inactive; MCF10A rerep: -3%; ELG1 DNA repair: -1%

Results for CSCC[C@H](NC(=O)OC(C)(C)C)c1nnc(SCc2ccccc2)o1 ?
SW480 rereplic: 6%; KB-3-1 tox: inconclusive; KB-V1 MDR tox: 9.2µM*; MCF10A rerep: 6%; ELG1 DNA repair: inconclusive

Results for O=c1[nH]nc(-c2ccc[nH]2)[nH]1 ?
KB-3-1 tox: inactive; KB-V1 MDR tox: inactive

Results for CN(C)c1ccc(/C=C/c2cc(Cl)nc3ccccc23)cc1 ?
KB-3-1 tox: inconclusive; KB-V1 MDR tox: 13µM*

Results for COc1ccc(NCc2nnc(SCC(=O)Nc3ccccc3OC)o2)cc1 ?
SW480 rereplic: -1%; KB-3-1 tox: inactive; KB-V1 MDR tox: inactive; MCF10A rerep: 0%; ELG1 DNA repair: -1%

Results for CCc1nnc(NC(=O)CN2CCN(S(C)(=O)=O)CC2)s1 ?
SW480 rereplic: -18%; KB-3-1 tox: inactive; KB-V1 MDR tox: inactive; MCF10A rerep: 1%; ELG1 DNA repair: 15%

Results for O=C(NCc1ccco1)c1cc(-c2ccccc2)c(N2CCOCC2)s1 ?
SW480 rereplic: 4%; KB-3-1 tox: inactive; KB-V1 MDR tox: inactive; MCF10A rerep: 27%; ELG1 DNA repair: 21µM*

What do the screens show for `O=C(Nc1ccc2oc(-c3ccncc3)nc2c1)c1ccco1`?
SW480 rereplic: -29%; KB-3-1 tox: inactive; KB-V1 MDR tox: inactive; MCF10A rerep: -30%; ELG1 DNA repair: inconclusive

How did O=C(OC(C(=O)NCc1ccccc1)c1ccccc1)c1ccco1 (stereo not given) do in these assays?
SW480 rereplic: -2%; KB-3-1 tox: inconclusive; KB-V1 MDR tox: inactive; MCF10A rerep: -9%; ELG1 DNA repair: 17%
